# Test results as given in PubChem BioAssay AID485317 (Broad Institute, 2010).
# The whole screen tested about 290,000 compounds, of which about 11,000 (3.8%) were called active.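 The calls were made as follows: active = mean replicate inhibition above about 79%, with every replicate also reaching it (limit read from the data); inconclusive = only one of the two criteria met; inactive = mean below limit and not every replicate reaching it.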 Many of the other results were omitted from the sample, so actives are more common in it than they were.
# Biological target: FAD-linked sulfhydryl oxidase ALR (Homo sapiens) (UniProt P55789)
# Sequence (P55789 whole entry, looked up): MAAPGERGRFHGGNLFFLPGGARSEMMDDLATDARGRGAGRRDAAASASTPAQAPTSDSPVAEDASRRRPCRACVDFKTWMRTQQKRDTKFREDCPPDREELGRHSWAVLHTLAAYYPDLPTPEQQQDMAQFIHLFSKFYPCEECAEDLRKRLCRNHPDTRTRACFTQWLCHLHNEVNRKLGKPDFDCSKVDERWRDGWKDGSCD
# Experiment: ALR-catalysed DTT oxidation blockers – biochemical, H2O2 detection, HRP-luminol luminescence, single point, primary screen (AID 485317)
# Conditions: purified ALR, hits give high values, concentration not given here
row,SMILES,inhibition
1,S=C(NCCc1ccccc1)NCc1ccccc1Cl,5.1% (inactive)
2,CC1CC(=O)Nc2ccccc2N1S(=O)(=O)c1cccs1 (stereo not drawn),-4.3% (inactive)
3,COc1ccc(/C=N/NC(=O)c2ccncc2)cc1CN1CCCc2ccccc21,93.5% (active)
4,N#C/C(=C\c1ccc(N2CCOCC2)o1)C(=O)N1CCOCC1,83.6% (active)
5,O=C(NNC(=S)Nc1ccc(Br)cc1Cl)c1ccco1,82.2% (active)
6,Cc1cc(C)c(-c2csc(NC(=O)CCCc3nc4ccccc4c(=O)[nH]3)n2)c(C)c1,-7.67% (inactive)
7,Cc1csc(NC(=O)C2=COCCO2)n1,1.03% (inactive)
8,S=c1[nH]nc(CSCc2ccc(Cl)cc2Cl)n1-c1ccccc1,1.91% (inactive)
9,Nc1cccnc1Sc1ccccc1,-14.3% (inactive)
10,CCOCCn1[nH]c2ccccc2c1=O,52.9% (inactive)
11,CC(C(=O)N(C)CC(=O)Nc1ccccc1C(F)(F)F)N1C(=O)c2ccccc2C1=O (stereo not drawn),-4.96% (inactive)
12,Cc1ccc(NC(=O)CN2CCC3(O)CCCCC3C2c2ccc3c(c2)OCO3)c(C)c1 (stereo not drawn),6.21% (inactive)
13,O=C(CCOc1ccccc1)NCc1ccccc1,-6.56% (inactive)
14,O=S(=O)(c1cccc(-c2cn3ccccc3n2)c1)N1CCCC1,0.842% (inactive)
15,CCN(CC)CCCNC(=O)CCc1ccccc1,-4.98% (inactive)
16,O=C(COC(=O)c1ncc(Cl)c(Cl)c1Cl)NCc1ccccc1,-2.75% (inactive)
17,COc1ccc(N=Nc2ccc(O)c(P(=O)(c3ccccc3)c3ccccc3)c2)cc1,-4.29% (inactive)
18,Cc1cnc(NC(=O)c2ccc(Cl)nc2)s1,-5.29% (inactive)
19,N#Cc1ccc(CN2CCN(CC(=O)Nc3ccccc3C(=O)NC3CC3)CC2)cc1,-2.66% (inactive)
20,CC1=NNC(=O)C1Cc1c(Cl)cccc1Cl (stereo not drawn),13.8% (inactive)
21,C=CCSc1nnc2c(n1)-c1cccc3cccc-2c13,9.81% (inactive)
22,CCCCNC(=S)NNC(=O)c1cc(C)on1,55.3% (inactive)

row,SMILES,inhibition
1,CC(C)(C)S(=O)(=O)c1ccccc1-c1noc(-c2ccccc2)c1C(N)=O,-2.96% (inactive)
2,O=C(CSc1nc2ccc(Nc3nc(N4CCOCC4)nc(N4CCOCC4)n3)cc2s1)NCc1ccco1,98.7% (active)
3,CCOc1ccccc1Oc1cn[nH]c1-c1ccc(OC)cc1O,59.2% (inactive)
4,Cc1ccc(NNC(=O)C2CCC2)cc1C,98.5% (active)
5,O=C(NCc1ccccn1)Nc1ccc(Cl)cc1,-24.3% (inactive)
6,CCN(CCNC(=O)C1=C(C)C(=O)OC12CCC(C)CC2)c1ccccc1 (stereo not drawn),98.4% (active)
7,Cc1nn(Cc2ccccc2)c(C)c1C(=O)NCCCN1CCCC1=O,-2.84% (inactive)
8,COc1ccc2[nH]c(C(=O)N3CCN(C)CC3)c(C)c2c1,-19.3% (inactive)
9,O=C(NN=C1CCC(=NNC(=O)c2cccnc2)CC1)c1cccnc1,99.1% (active)
10,CCCN(CC1CC1)C(=S)NC(=O)c1ccccc1Br,-2.06% (inactive)
11,Cc1ccc(S(=O)(=O)Nc2nc(C)cc(N/N=C/c3ccc(O)cc3)n2)cc1,98.5% (active)
12,O=C(COC(=O)c1cc(S(=O)(=O)N2CCOCC2)ccc1Cl)NCCc1ccccc1,-0.788% (inactive)
13,CCOc1ccccc1NC(=O)CCc1nnc2ccc(NCc3ccco3)nn12,1.12% (inactive)
14,CCCN1C2CCCC1CC(NC(=O)c1cccc(OC)c1)C2 (stereo not drawn),-4.94% (inactive)
15,CSc1nc(C)cc(SC(C(C)=O)C(=O)Nc2ccccc2)n1 (stereo not drawn),92.7% (active)
16,Cc1ccc(-c2cc(C(=O)N3CCc4ccccc4C3)no2)cc1,-5.44% (inactive)
17,CCCCn1c(N)c(N(CCOC)C(=O)COc2c(C)cccc2C)c(=O)[nH]c1=O,-2.66% (inactive)
18,CC(=NCc1ccco1)C1=C(O)c2ccccc2C1=O,2.24% (inactive)
19,CN(C(=O)c1cccc(NC(=O)Cc2ccc([N+](=O)[O-])cc2)c1)C1CCC1,-1.83% (inactive)
20,COc1ccc(NC(=O)N(C)C[C@H]2Oc3ccc(NC(=O)C4CC4)cc3C(=O)N([C@H](C)CO)C[C@@H]2C)cc1,-0.429% (inactive)
21,O=C(C[C@@H]1C/C=C\CCC(=O)OC[C@@H]2CCCN2C1=O)NCCO,2.95% (inactive)
22,O=C(Nc1ccn(Cc2ccccc2)n1)c1n[nH]c([N+](=O)[O-])c1Cl,93.5% (active)

row,SMILES,inhibition
1,CC(=O)Nc1ccc(S(=O)(=O)Nc2ccc(N3CCOCC3)c(F)c2)cc1,3.94% (inactive)
2,COc1cccc(OC)c1C(=O)Nc1ccc(N2CCCCC2)cc1,86% (active)
3,O=C(COc1coc(CN2CCN(c3ccccc3F)CC2)cc1=O)N1CCc2ccccc21,-0.38% (inactive)
4,CC(=O)Nc1ccc(C(=O)CSc2nc3ccc(C)cc3[nH]2)cc1,97.9% (active)
5,O=C(CCN1C(=O)C2CCCCC2C1=O)Nc1ccc(OC(F)F)cc1 (stereo not drawn),-7.6% (inactive)
6,Cc1nc2ccc(C(=O)N/N=C/c3ccc(O)cc3)cc2[nH]1,99% (active)
7,Oc1ccc(-c2onc3ccc(Cl)cc23)cc1,81% (active)
8,COc1ccc(NC(=O)C2CCCN(S(=O)(=O)c3cccc4cccnc34)C2)cc1OC (stereo not drawn),-28.5% (inactive)
9,O=C(CNC(=O)C12CC3CC(CC(C3)C1)C2)OCC(=O)N1CCCCC1,-2.51% (inactive)
10,CC1(C)O[C@H]2CC(=O)OCC23[C@H]2CC[C@@]4(C)[C@H](c5ccoc5)OC(=O)[C@H]5O[C@]54[C@]2(C)C(=O)C[C@@H]13 (stereo partly drawn),-10.7% (inactive)
11,CCN(CC)C(=O)C(=O)Nc1cccc(Br)c1,3.75% (inactive)
12,COc1cc2c(-c3ccc4c(c3)OCO4)c(-c3ccsc3)oc(=O)c2cc1OC,0.568% (inactive)
13,Cc1ccsc1C(=O)NC1CCCCC1C (stereo not drawn),-1.25% (inactive)
14,COCCN(C(=O)CC1CCCCC1)c1c(N)n(CC(C)C)c(=O)[nH]c1=O,-3.39% (inactive)
15,CCOC(=O)c1c(-c2ccc(-c3ccccc3)cc2)csc1NC(=O)CCC(=O)O,60.9% (inactive)
16,CCn1c(-c2ccoc2C)n[nH]c1=S,6.36% (inactive)
17,COc1cc(NC(=O)COC(=O)c2cc(S(=O)(=O)N3CCOCC3)ccc2F)cc(OC)c1,-2.6% (inactive)
18,COc1ccc2oc(C(=O)OCC(=O)N(CC(C)C)c3c(N)n(Cc4ccccc4)c(=O)[nH]c3=O)c(C)c2c1,7.4% (inactive)
19,CSc1nnc(NC(=O)c2nc(S(=O)(=O)Cc3ccc(C)cc3)ncc2Cl)s1,8.89% (inactive)
20,O=S(=O)(c1ccccc1)N(CC(O)CN1CCCCC1)c1ccccc1 (stereo not drawn),-3.01% (inactive)
21,Cc1ccc(-c2nn(-c3ccccc3)cc2CN(Cc2ccccc2)C(=O)CCC(=O)O)o1,97.6% (active)
22,O=C(NCC#CCSc1nnc(-c2cccc3ccccc23)o1)c1cccs1,-4.12% (inactive)

row,SMILES,inhibition
1,CCNC(=O)CSc1nc(-c2ccccc2)cs1,-7.87% (inactive)
2,CCOc1ccc(C(C)=O)cc1COC(=O)CN1C(=O)NC2(CCCC2)C1=O,-0.483% (inactive)
3,Cc1cccc(NC(=O)CN2C(=O)CNC2=O)c1,-1.19% (inactive)
4,S=C(NCCc1ccccc1)N1CCCCC1,-4.5% (inactive)
5,CC(=O)NC1C(OCc2ccccc2)OC(COC(C)=O)C(OC(C)=O)C1OC(C)=O (stereo not drawn),-6.67% (inactive)
6,Cc1ccc(Cn2c(SCC(=O)N/N=C/c3ccccc3OCC(=O)O)nc3ccccc32)cc1,-5.09% (inactive)
7,Cc1ccc(NS(=O)(=O)c2ccc(C(C)C)cc2)cc1S(=O)(=O)N1CCOCC1,4.5% (inactive)
8,COc1cccc(NC(=O)Cn2c3ccc(F)cc3c3nc4n(c(=O)c32)CCS4)c1,-3.06% (inactive)
9,Cc1noc(C)c1S(=O)(=O)N(C)C[C@H]1Oc2ccc(NC(=O)C3CC3)cc2C(=O)N([C@H](C)CO)C[C@@H]1C,2.82% (inactive)
10,COc1ccc(/C=C(\C#N)C(=O)ONC2=NCCCCC2)cc1,12.1% (inactive)
11,COC(=O)CNS(=O)(=O)c1ccc(OC)cc1,-8.89% (inactive)
12,COc1cc(/C=N/NC(=O)c2cc(-c3ccccc3C)nc3ccccc23)cc(OC)c1O,-3.08% (inactive)
13,O=C(CSc1ncnc2sccc12)NC1CCS(=O)(=O)C1 (stereo not drawn),-0.589% (inactive)
14,CCOC(=O)C1Nc2ccc(C(F)(F)F)cc2C2C=CCC12 (stereo not drawn),-11.3% (inactive)
15,Cc1cccc(N(CC(O)CN(C)C)S(=O)(=O)c2ccccc2)c1 (stereo not drawn),-4.54% (inactive)
16,COC(C/C=C/C(=O)[C@@H](C)OCc1ccccc1)OC,55.7% (inactive)
17,O=C(CNC(=O)C1COc2ccccc2O1)N/N=C/c1cc(Br)c(O)c(Br)c1 (stereo not drawn),66.1% (inactive)
18,CN1C(=O)[C@H]2[C@@H](/C=C/c3ccccc3)N3C(=O)CN(Cc4ccc(-c5ccccc5)cc4)C(=O)[C@@]3(C)[C@H]2C1=O,3.57% (inactive)
19,CC(C)(C)OC(=O)N[C@H](C(=O)OC(C)(C)C)c1ccc(Br)cc1,-0.888% (inactive)
20,O=C1CSC(=S)N1c1ccc(O)cc1,91.3% (active)
21,CC(C)n1cnc2c(NCc3ccccc3)cc(N[C@@H](CO)Cc3ccccc3)cc21,-30.8% (inactive)
22,CCCCn1c(N)c(N(CC(C)C)C(=O)c2cnc(C)cn2)c(=O)[nH]c1=O,-2.15% (inactive)
